# From PubChem BioAssay (NCATS)
# Values joined by “and” are separate entries in the source; they are usually repeats but may differ in a detail not shown here. Equal values may be shown once. Records with an inconclusive call do not appear. Entries that show only a call come without a potency. Some structures have more than one record in an assay (separate samples or runs), and their calls can disagree. Active and inactive are the calls of the source. Calls come from the whole dose curve; as a rule, active = well fitted inhibition curve with a large enough effect; inconclusive = small, poorly fitted or top-dose-only effect; inactive = flat fitted curve, though single readings scatter.
# How the values were obtained:
# [1] = tested on: CRL-7250; experiment: Cytotoxic Profiling of Annotated Libraries Using Quantitative High-Throughput Screening (AID 1296008); conditions: Five cell lines viability, CellTiter-Glo ATP luminescence, 48-72 h; max response: stronger effect = lower value
# Outline: (§1)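 Cytotoxicity was measured as CellTiter-Glo ATP luminescence, read after 10 min at room temperature. Compound treatment of the cells lasted 48 or 72 hr at 37 degrees Celsius in a qHTS format.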
# [2] = tested on: HEK293; experiment: as above; conditions: Five cell lines viability, CellTiter-Glo ATP luminescence, 48-72 h; max response: stronger effect = lower value
# Outline: as §1
# [3] = tested on: HaCat; experiment: as above; conditions: Five cell lines viability, CellTiter-Glo ATP luminescence, 48-72 h; max response: stronger effect = lower value
# Outline: as §1
# [4] = tested on: KB-3-1; experiment: as above; conditions: Five cell lines viability, CellTiter-Glo ATP luminescence, 48-72 h; max response: stronger effect = lower value
# Outline: as §1
# [5] = tested on: NIH3T3; experiment: as above; conditions: Five cell lines viability, CellTiter-Glo ATP luminescence, 48-72 h; max response: stronger effect = lower value
# Outline: as §1
# [6] = tested on: MCC-13; experiment: qHTS assay to identify novel small-molecules to repurpose for Merkel cell carcinoma treatment (AID 1296009); conditions: MCC and control cell lines, CellTiter-Glo viability, 72 h; series mostly up to 46 µM
# Outline: (§2)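 Cell viability measured by CellTiter-Glo following 72 hr compound treatment at 37 degree celsius, with NPC and MIPE libraries tested in 8- and 11-point concentration series.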
# [7] = tested on: MCC-26; experiment: as above; conditions: MCC and control cell lines, CellTiter-Glo viability, 72 h; series mostly up to 46 µM
# Outline: as §2
# [8] = tested on: MKL-1; experiment: as above; conditions: MCC and control cell lines, CellTiter-Glo viability, 72 h; series mostly up to 46 µM
# Outline: as §2
# [9] = tested on: MKL-2; experiment: as above; conditions: MCC and control cell lines, CellTiter-Glo viability, 72 h; series mostly up to 46 µM
# Outline: as §2
# [10] = tested on: UISO; experiment: as above; conditions: MCC and control cell lines, CellTiter-Glo viability, 72 h; series mostly up to 46 µM
# Outline: as §2
# [11] = tested on: PC26; experiment: qHTS profiling for inhibitors of Plasmodium falciparum proliferation (AID 504749); conditions: P. falciparum in erythrocytes, SYBR Green DNA, 72 h; series mostly up to 28.7 µM
# Outline: (§3)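 In a 72 h erythrocytic culture (37 C, humidified, 5% CO2) at 2.5% hematocrit and 0.3% starting parasitemia, compounds were tested; SYBR Green I in detergent lysis buffer stained parasite DNA overnight.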
# [12] = tested on: PC49; experiment: as above; conditions: P. falciparum in erythrocytes, SYBR Green DNA, 72 h; series mostly up to 28.7 µM
# Outline: as §3
# [13] = tested on: SC27B; experiment: as above; conditions: P. falciparum in erythrocytes, SYBR Green DNA, 72 h; series mostly up to 28.7 µM
# Outline: as §3
# [14] = tested on: TAB109; experiment: as above; conditions: P. falciparum in erythrocytes, SYBR Green DNA, 72 h; series mostly up to 28.7 µM
# Outline: as §3
# [15] = tested on: TAB113; experiment: as above; conditions: P. falciparum in erythrocytes, SYBR Green DNA, 72 h; series mostly up to 28.7 µM
# Outline: as §3
# [16] = tested on: TAB165; experiment: as above; conditions: P. falciparum in erythrocytes, SYBR Green DNA, 72 h; series mostly up to 28.7 µM
# Outline: as §3
# [17] = tested on: W2; experiment: as above; conditions: P. falciparum in erythrocytes, SYBR Green DNA, 72 h; series mostly up to 28.7 µM
# Outline: as §3
# [18] = tested on: HACAT; experiment: qHTS assay to identify novel small-molecules to repurpose for Merkel cell carcinoma treatment (AID 1296009); conditions: MCC and control cell lines, CellTiter-Glo viability, 72 h; at 44.8 µM (top of the series) unless noted
# Outline: as §2
# [19] = tested on: HEK293T; experiment: as above; conditions: MCC and control cell lines, CellTiter-Glo viability, 72 h; at 44.8 µM (top of the series)
# Outline: as §2
# [20] = tested on: NIH3T3; experiment: as above; conditions: MCC and control cell lines, CellTiter-Glo viability, 72 h; at 44.8 µM (top of the series) unless noted
# Outline: as §2
# Note: nearly all actives have a fitted effect of over 60% in size.
# Potency is the fitted concentration of half-maximal effect.
smiles,measurement,setting,value
CC(C)OC(=O)C1=CN(C(=O)c2ccc(F)c(F)c2)CC(C)(C)c2c1[nH]c1ccccc21,max response,[1],1.22% (inactive)
same,outcome,[1],inactive
same,max response,[2],-9.23% (inactive) and -19.6% (inactive)
same,max response,[3],-4.65% (inactive)
same,max response,[4],-6.75% (inactive) and 0.0694% (inactive)
same,max response,[5],3.45% (inactive) and -0.558% (inactive)
same,Potency,[6],inactive
same,Potency,[7],inactive
same,Potency,[8],inactive
same,Potency,[9],inactive
same,Potency,[10],inactive
Cc1cn[nH]c1,Potency,[11],inactive
same,Potency,[12],inactive
same,Potency,[13],inactive
same,Potency,[14],inactive
same,Potency,[15],inactive
same,Potency,[16],inactive
same,Potency,[17],inactive
same,Potency,[1],5.26 µM (active)
same,max response,[1],-13.4% (inactive)
same,Potency,[2],4.69 µM (active)
same,outcome,[2],inactive
same,max response,[3],-8.18% (inactive)
same,outcome,[3],inactive
same,max response,[4],12.8% (inactive)
same,outcome,[4],inactive
same,max response,[5],3% (inactive)
same,outcome,[18],inactive
same,outcome,[19],inactive
same,Potency,[6],inactive
same,Potency,[7],inactive
same,Potency,[8],inactive and 5.9 µM (active)
same,Potency,[9],inactive
same,Potency,[10],inactive and 2.96 µM (active)
O=c1n(CCCN2CCN(c3cccc(Cl)c3)CC2)nc2ccccn12,Potency,[11],inactive
same,Potency,[12],inactive
same,Potency,[13],inactive
same,Potency,[14],inactive
same,Potency,[15],inactive
same,Potency,[16],inactive
same,Potency,[17],inactive
same,max response,[1],-10.4% (inactive)
same,outcome,[1],inactive
same,max response,[2],2.07% (inactive) and 1.71% (inactive)
same,max response,[4],-0.946% (inactive) and 1.57% (inactive)
same,max response,[5],3.22% (inactive) and 3% (inactive)
same,outcome,[18],inactive
same,Potency,[6],inactive
same,Potency,[7],inactive
same,Potency,[8],inactive
same,Potency,[9],inactive
same,Potency,[10],inactive
CC(C[N+](C)(C)C)OC(N)=O (stereo unspecified),Potency,[11],inactive
same,Potency,[12],inactive
same,Potency,[13],inactive
same,Potency,[14],inactive
same,Potency,[15],inactive
same,Potency,[16],inactive
same,Potency,[17],inactive
same,max response,[1],0.597% (inactive)
same,outcome,[1],inactive
same,max response,[2],3.57% (inactive)
same,outcome,[2],inactive
same,max response,[4],3.39% (inactive) and 7.21% (inactive)
same,outcome,[5],inactive
same,outcome,[18],inactive
same,outcome,[19],inactive
same,Potency,[6],inactive
same,Potency,[7],inactive
same,Potency,[8],inactive
same,Potency,[9],inactive
same,outcome,[20],inactive
same,Potency,[10],inactive
Cc1[nH]c(=O)c(C#N)cc1-c1ccncc1,Potency,[11],inactive
same,Potency,[12],inactive
same,Potency,[13],inactive
same,Potency,[14],inactive
same,Potency,[15],inactive
same,Potency,[16],inactive
same,Potency,[17],inactive
same,max response,[1],1.86% (inactive) and -12.7% (inactive)
same,outcome,[1],inactive
same,max response,[2],-9.35% (inactive)
same,outcome,[2],inactive
same,max response,[3],4.3% (inactive) and 4.05% (inactive) and -9.78% (inactive)
same,max response,[4],6.66% (inactive) and -5.96% (inactive) and -18.3% (inactive)
same,max response,[5],0.936% (inactive)
same,outcome,[5],inactive
same,outcome,[19],inactive
same,Potency,[6],inactive
same,Potency,[7],inactive
same,Potency,[8],inactive
same,Potency,[9],inactive
same,outcome,[20],inactive
same,Potency,[10],inactive
COc1cc(Nc2ncc3c(n2)-c2ccc(Cl)cc2C(c2c(F)cccc2OC)=NC3)ccc1C(=O)O,Potency,[1],20.6 µM (active)
same,Potency,[2],23.1 µM (active)
same,max response,[2],-33.7% (inactive)
same,Potency,[4],2.09 µM (active)
same,Potency,[5],7.43 µM (active)
same,Potency,[7],inactive
same,Potency,[9],inactive
same,Potency,[10],inactive
O=C1CCC(N2C(=O)c3ccccc3C2=O)C(=O)N1 (stereo unspecified),Potency,[11],inactive
same,Potency,[12],inactive
same,Potency,[13],inactive
same,Potency,[14],inactive
same,Potency,[15],inactive
same,Potency,[16],inactive
same,Potency,[17],inactive
same,max response,[1],1.53% (inactive)
same,outcome,[1],inactive
same,max response,[2],-7.21% (inactive)
same,outcome,[2],inactive
same,max response,[4],0.83% (inactive) and 2.13% (inactive)
same,max response,[5],-0.804% (inactive)
same,outcome,[5],inactive
same,outcome,[18],inactive
same,outcome,[19],inactive
same,Potency,[6],inactive
same,Potency,[7],inactive
same,Potency,[8],inactive
same,Potency,[9],inactive
same,outcome,[20],inactive
same,Potency,[10],inactive
c1ccc([C@H]2CN3CCSC3=N2)cc1,max response,[1],-3.88% (inactive) and 4.82% (inactive)
same,max response,[2],-11.1% (inactive)
same,outcome,[2],inactive
same,max response,[3],1.22% (inactive)
same,outcome,[3],inactive
same,max response,[4],-2.88% (inactive) and 1.89% (inactive)
same,max response,[5],1.43% (inactive) and 2.53% (inactive)
same,outcome,[18],inactive
same,outcome,[19],inactive
same,Potency,[6],inactive
same,Potency,[7],inactive
same,Potency,[8],inactive
same,Potency,[9],inactive
same,Potency,[10],inactive
Cc1cnc(Nc2ccc(OCCN3CCCC3)cc2)nc1Nc1cccc(S(=O)(=O)NC(C)(C)C)c1,Potency,[1],3.72 µM (active)
same,Potency,[2],5.17 µM (active)
same,max response,[2],0.504% (inactive)
same,Potency,[3],5.8 µM (active)
same,max response,[3],2.79% (inactive)
same,Potency,[4],6.51 µM (active)
same,max response,[4],5.89% (inactive)
same,outcome,[5],inactive
same,Potency,[6],inactive
same,Potency,[7],inactive
same,Potency,[8],inactive
same,outcome,[20],inactive
same,Potency,[10],inactive
Cc1c(C)c2c(c(C)c1O)CCC(C)(COc1ccc(CC3SC(=O)NC3=O)cc1)O2 (stereo unspecified),Potency,[12],inactive
same,Potency,[13],10 µM (active)
same,Potency,[14],inactive
same,Potency,[15],11.2 µM (active)
same,Potency,[17],6.75 µM (active)
same,outcome,[1],inactive
same,max response,[2],-17% (inactive)
same,outcome,[2],inactive
same,outcome,[3],inactive
same,max response,[4],-2.71% (inactive) and -9.42% (inactive)
same,max response,[5],-1.07% (inactive)
same,outcome,[5],inactive
same,outcome,[18],inactive
same,outcome,[19],inactive
same,Potency,[6],inactive
same,Potency,[7],inactive
same,Potency,[8],inactive
same,Potency,[9],inactive
same,outcome,[20],inactive
